This is a sample that favours compounds with a hit; in the whole collection about 3% have one here.
Shn3 inh set2: reduces Shn3 3'UTR luciferase signal in osteoblasts; hit rate 0.52% among 360,000; Clone20 osteoblast Shn3 3'UTR firefly luciferase, 24 h; AID 588674; inhibition, % at 12.5 µM;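 active = mean inhibition of at least 75% with every replicate also reaching 75%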;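 also: 0% = median of neutral control wells and 100% = pilot-screen positive control compound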
Peg3 promoter: Peg3 promoter activity inhibition; HeLa PEG-Prom luciferase reporter, luminescence, overnight; inhibition, % at 20 µM; hit rate 1.7% among 360,000; AID 588405;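 active = inhibition of at least 50% at 20 µM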
ABHD5 PLIN5 PPI: inhibitors of human ABHD5-perilipin-5 interaction | Q00G26+Q8WTS1 | Split G. princeps luciferase complementation, luminescence, 4 h | inhibition, % at 4 µM | hit rate 0.78% among 360,000 | AID 602281;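 active = inhibition above the mean inhibition across every tested compound plus 3 SD, cut at about 22% in these data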;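 also: 0% = DMSO only wells and the 100% control is not disclosed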
Target sequence (Q00G26 whole entry, looked up): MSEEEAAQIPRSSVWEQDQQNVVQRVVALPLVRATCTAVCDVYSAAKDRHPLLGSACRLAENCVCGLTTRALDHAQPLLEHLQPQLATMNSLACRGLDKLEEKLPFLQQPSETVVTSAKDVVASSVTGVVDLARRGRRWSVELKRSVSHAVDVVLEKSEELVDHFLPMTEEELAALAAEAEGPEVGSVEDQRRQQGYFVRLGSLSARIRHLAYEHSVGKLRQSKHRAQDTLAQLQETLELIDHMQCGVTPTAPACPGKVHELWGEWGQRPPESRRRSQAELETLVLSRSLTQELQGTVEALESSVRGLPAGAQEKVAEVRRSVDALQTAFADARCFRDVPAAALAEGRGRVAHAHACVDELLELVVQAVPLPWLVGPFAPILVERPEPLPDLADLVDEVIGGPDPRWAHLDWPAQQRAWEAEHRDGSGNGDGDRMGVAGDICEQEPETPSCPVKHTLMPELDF
Target sequence (Q8WTS1 whole entry, looked up): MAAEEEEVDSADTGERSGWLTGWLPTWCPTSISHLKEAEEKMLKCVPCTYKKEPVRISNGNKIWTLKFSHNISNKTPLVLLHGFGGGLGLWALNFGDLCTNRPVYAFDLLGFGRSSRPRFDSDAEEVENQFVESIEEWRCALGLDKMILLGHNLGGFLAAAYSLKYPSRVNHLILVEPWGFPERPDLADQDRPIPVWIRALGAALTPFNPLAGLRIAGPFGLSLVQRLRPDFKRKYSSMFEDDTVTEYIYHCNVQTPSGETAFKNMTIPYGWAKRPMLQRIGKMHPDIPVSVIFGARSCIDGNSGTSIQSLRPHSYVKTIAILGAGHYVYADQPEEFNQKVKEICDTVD
PAX8 reporter: inhibitors of PAX8 transcriptional activity in RMG-I cells; RMG-I TPO-luciferase reporter, SteadyGlo, 24 h; inhibition, % at 12.6 µM; hit rate 1.2% among 360,000; AID 652154;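 active = mean replicate inhibition at least 60% with every replicate also reaching 60%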;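 also: luciferase light reporting Pax8 driven TPO promoter activity; plate controls were median of neutral control wells for no effect and mitoxantrone controls for full effect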
TRPM1 prom inh: MITF TRPM1 promoter inhibition in SK-MEL-5 cells; SK-MEL-5 TRPM1 promoter luciferase, 24 h; inhibition, % at 12.5 µM; hit rate 0.83% among 330,000; AID 488899;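 active = mean inhibition across replicates of 60% or more, whatever share of single replicates reaches that level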
EWS-Fli block: inhibitors of EWS/Fli oncoprotein transcriptional activity. A673 NR0B1-luciferase reporter, viability-normalised. inhibition, % at 12.6 µM. hit rate 0.67% among 350,000. AID 651661;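 active = mean inhibition of at least 50% after viability correction, with every replicate also passing that limit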;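 also: firefly luciferase signal divided by Alamar Blue viability fluorescence both relative to DMSO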
* hit, by the source's call; ? = inconclusive; . = no result shown.

SMILES	Shn3 inh set2	Peg3 promoter	ABHD5 PLIN5 PPI	PAX8 reporter	TRPM1 prom inh	EWS-Fli block
C[C@@H]1CCCCO[C@@H](CN(C)Cc2ccc(C(F)(F)F)cc2)[C@H](C)CN([C@@H](C)CO)C(=O)c2cc(NS(=O)(=O)c3cccs3)ccc2O1	.	.	.	?	.	11.6
Cc1ccc(-c2cc(=O)c3ccccc3[nH]2)cc1	-11.5	-92.5	1.5	-29.4	2.1	-21.9
CCN(CC)CCNC1=NCCn2c1cc1cc(OC)ccc12	-20.6	14.8	-2.9	-2.5	-8.5	.
CN(C)CC(=O)Nc1ccc2c(c1)[C@@H]1C[C@@H](CC(=O)NCCN3CCCCC3)O[C@H](CO)[C@@H]1O2	.	.	.	-18.3	.	-12.1
COCCNC(=O)c1cc2c(c(-c3cccc(-c4cccc(F)c4)c3)n1)[C@H](CCO)N([S@@](=O)C(C)(C)C)C2	.	.	.	19.2	.	10.9
CCC(C)c1ccc(S(=O)(=O)N2CCN(C(=O)c3ccc(Cl)c(S(=O)(=O)N4CCOCC4)c3)CC2)cc1 (stereo not given)	89.7*	20.2	-6.6	30.2	30.0	13.9
O=C(C[C@H]1C=C[C@@H](NC(=O)C2CC2)[C@H](CO)O1)NC1CCC1	.	.	.	-14.1	.	5.7
c1ccc(-c2nc3nonc3nc2-c2ccccc2)cc1	43.8	8.8	-13.0	50.0	61.7*	.
Cc1cc(C(=O)CCl)c(C)n1CCc1ccc(Cl)cc1	40.9	98.1*	10.5	3.0	78.5*	22.6
COc1ccc(S(=O)(=O)N2CCC(C)CC2)cc1OC	0.4	1.9	-3.9	-18.5	3.3	-6.1
CC1CCN(c2c(NCc3ccc(C(=O)N4CCc5ccccc54)cc3)c(=O)c2=O)CC1	12.2	0.0	-3.3	23.0	49.5	53.3*
NC1=NC[C@@H](CC2CCCCC2)N1CCc1cc(C(F)(F)F)cc(C(F)(F)F)c1	97.3*	94.4*	-4.2	.	99.4*	.
COCCN(CC(=O)Nc1cccc(C)c1C)C(=O)c1oc2c(Cl)cccc2c1C	31.1	51.5*	-1.1	25.0	12.8	4.2
CCOC(=O)N1CCN(S(=O)(=O)c2ccc(C(=O)Nc3sc4c(c3C(=O)OC)CCN(C)C4)cc2)CC1	11.3	110.4*	-3.9	17.3	36.6	.
COc1cc(OC)c(OC)cc1CNc1cc(C)ccc1OC	88.5*	17.9	-0.1	.	23.6	-3.4
N#C[C@H]1[C@@H](c2ccccc2C2=CCCCC2)[C@H](CO)N1S(=O)(=O)c1cccc(F)c1	.	.	.	.	.	-2.9
O=C(O)c1ccc(Oc2nc3ccccc3s2)cc1	-18.0	84.0*	0.1	-145.0	-69.7	-51.1
CNC[C@@H]1Oc2cc(C#CCN(C)C)ccc2S(=O)(=O)N([C@H](C)CO)C[C@H]1C	.	.	.	.	.	0.6
Cc1noc2ncnc(N3CCCC3)c12	-7.8	8.2	-0.4	-6.2	-1.6	-10.7
CCN1CCN(Cc2ccc(NC(=O)c3ccc(C)c(NC(=O)c4ccnnc4)c3)cc2C(F)(F)F)CC1	-16.4	6.2	5.7	7.9	-9.3	-9.4
Nc1ccc(-c2nc3ccc(-c4nc5ccccc5o4)cc3[nH]2)cc1	-30.7	73.2*	2.5	.	-42.1	.
C[C@H](CO)N1C[C@H](C)[C@H](CN(C)S(C)(=O)=O)Oc2ncc(C#CC(C)(C)O)cc2C1=O	.	.	.	.	.	-5.4
O=C(N/N=C/c1ccc(Cl)cc1)c1cc(-c2cccnc2)nc2ccccc12	-19.1	4.3	2.6	12.8	18.5	52.4*
COC(=O)c1cccc(NC(=O)/C=C/c2cccc([N+](=O)[O-])c2)c1	-0.9	-76.7	0.8	.	-38.5	14.3
CC(C)(C)[S@@](=O)N1Cc2cc(C(=O)N3CCOCC3)nc(-c3cccc(-c4ccccc4F)c3)c2[C@H]1CCO	.	.	.	-8.5	.	2.4
SMILES	Shn3 inh set2	Peg3 promoter	ABHD5 PLIN5 PPI	PAX8 reporter	TRPM1 prom inh	EWS-Fli block
O=C(CCCN1C(=O)/C(=C/c2cccs2)SC1=S)Nc1cccc(O)c1	7.9	60.9*	-1.5	67.4*	-4.7	11.5
N#C/C(=C\c1ccc(Cl)c([N+](=O)[O-])c1)c1ccccn1	25.8	93.3*	6.7	40.0	0.6	17.4
COc1ccccc1S(=O)(=O)N1CC[C@@H]2[C@H]1c1cc(-c3cccc(C#N)c3)ccc1N(C)[C@H]2CO	.	.	.	5.0	.	0.9
C[N+](C)(CCOc1ccccc1)Cc1ccccc1 (tested in a mixture with another compound)	16.6	0.0	-5.2	17.3	-5.1	.
O=C1CC2(CCN(C(=O)c3ccccc3F)CC2)Oc2ccccc21	87.3*	13.0	4.9	-0.6	-5.9	-0.7
C[C@@H]1CN([C@@H](C)CO)C(=O)c2cc(NC(=O)C3CC3)ccc2O[C@@H]1CN(C)C(=O)Nc1ccc2c(c1)OCO2	.	.	.	2.0	.	2.2
O=C(NC1CC1)c1cccc2c1C(=O)c1ccc(N3CCC(Cc4ccccc4)CC3)cc1S2(=O)=O	44.0	26.1	-5.3	3.2	16.2	19.9
Cn1cnc(S(=O)(=O)N2C[C@@H](O)COC[C@@H]3O[C@H](CC(=O)NC4CCCC4)CC[C@H]32)c1	.	.	.	-4.5	.	15.5
C[C@@H]1CCCCO[C@@H](CN(C)C(=O)NC2CCCCC2)[C@@H](C)CN([C@@H](C)CO)C(=O)c2cc(NS(=O)(=O)c3cccs3)ccc2O1	.	.	.	-9.9	.	4.7
CN(C)C(=O)c1ccc(-c2ccc([C@H]3[C@@H](CO)N4CCCCN(C(=O)C5CCC5)C[C@H]34)cc2)cc1	.	.	.	4.4	.	4.3
Nc1ccc(-c2nc3ccc(N)cc3[nH]2)cc1	-30.0	-118.3	5.5	45.3	3.8	1.8
NC(=O)C1CCN(S(=O)(=O)c2ccc3c(c2)OCCO3)CC1	25.7	10.8	-3.9	3.9	9.6	0.6
COc1ccc(OC)c(C(c2nnnn2Cc2ccccc2)N2CCN(C3CCCCC3)CC2)c1 (stereo not given)	90.2*	22.1	0.5	.	-3.6	.
COc1ccccc1-c1cnc2c(c1)C(=O)N([C@H](C)CO)C[C@@H](C)[C@H](CN(C)CC1CCOCC1)O2	.	.	.	9.0	.	-5.8
Oc1ccc(C[C@H]2CNCCN2CCCCC2CCCCC2)cc1	-26.2	106.3*	13.7	4.6	2.5	9.5
C=CCn1c(SCC(=O)c2[nH]c(C)c(C(=O)OCC)c2C)nc2scc(-c3ccc(OC)cc3)c2c1=O	42.5	53.8*	-0.2	-1.5	81.9*	38.0
O=C1C=CC(=O)c2c(O)c(N3CCN(CCO)CC3)c(Cl)c(O)c21	98.8*	101.7*	-6.6	-9.9	99.3*	38.2
C[C@H](CO)N1C[C@H](C)[C@@H](CN(C)Cc2ccc(-c3ccccc3)cc2)Oc2ccc(NS(=O)(=O)c3ccccc3)cc2CC1=O	.	.	.	79.9*	.	18.3
CC12CCC3c4ccc(OCC(=O)O)cc4CCC3C1CCC2=O (stereo not given)	-25.1	1.3	8.9	-4.1	0.7	-1.5
Cc1cc(OCCCn2cnc3ccccc3c2=O)ccc1[N+](=O)[O-]	-36.0	-4.2	-3.0	87.7*	-5.7	2.6
FC(F)Sc1ccc(NC(=S)NCc2ccccc2)cc1	3.4	-47.4	-12.9	-22.5	-13.7	-19.2
